Screening data: PubChem, National Center for Advancing Translational Sciences (NCATS)
D1 PAM – enhances dopamine response at the human D1 receptor; hit rate 0.036% among 360,000; potentiation, % at 10 µM; AID 504651; HEK293 TREx D1 cells, calcium flux, dopamine EC20 potentiation; P21728; in the data active = potentiation above about 30%
D1 ag – agonists of human D1 dopamine receptor; hit rate 1% among 360,000; HEK293 T-REx D1 cells, calcium flux, agonist mode; activation, % at 2 µM; in the data active = activation above about 30%
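Inducible HEK293 T-REx D1 cells, force-coupled to calcium signalling, were plated at 4000 cells/well with tetracycline and held overnight at 30 C. After no-wash calcium dye loading, compound-evoked calcium rise over 180 s flagged agonists.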
D1 antag – blocks dopamine activation of the human D1 receptor; P21728; HEK293 TREx D1 cells, calcium flux, dopamine EC80; hits give low values; activity change, negative = inhibition, % at 10 µM; hit rate 3.2% among 360,000; in the data active = activity change below about -30%
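Compound effects on dopamine-evoked calcium signalling were measured in tetracycline-induced HEK293 Trex D1 cells. Dopamine at EC80 followed a 180 s compound pre-read, and fluorescence was tracked kinetically for 180 s more.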
ERG Ets-DNA blk – ERG Ets/DNA interaction inhibition | P11308 | fluorescence polarization, His-ERG Ets domain / labelled DNA | Potency, µM (top dose mostly 76.9 µM), actives largely listed as inhibitors | hit rate 0.028% among 370,000 | AID 624246; active = well fitted inhibition curve with a large enough effect in the polarisation, with a control signal flat; the % refers to the polarisation;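 also: polarization taken with two DNA probes labelled with fluorescein and Texas red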
Target sequence (P11308 whole entry, looked up, the tested form may be a part): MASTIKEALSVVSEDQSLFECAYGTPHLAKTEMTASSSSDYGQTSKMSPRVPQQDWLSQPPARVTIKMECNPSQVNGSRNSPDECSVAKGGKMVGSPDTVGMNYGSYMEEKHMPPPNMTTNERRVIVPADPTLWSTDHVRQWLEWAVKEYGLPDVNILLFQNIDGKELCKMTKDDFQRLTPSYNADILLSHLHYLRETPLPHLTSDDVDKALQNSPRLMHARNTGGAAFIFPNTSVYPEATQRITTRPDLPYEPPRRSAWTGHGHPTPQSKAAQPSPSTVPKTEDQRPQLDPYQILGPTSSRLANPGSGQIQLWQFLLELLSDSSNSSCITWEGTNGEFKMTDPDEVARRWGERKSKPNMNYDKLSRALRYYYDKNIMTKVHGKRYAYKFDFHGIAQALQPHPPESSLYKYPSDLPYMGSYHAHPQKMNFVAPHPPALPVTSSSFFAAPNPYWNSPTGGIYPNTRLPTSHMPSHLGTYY
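His-tagged ERG Ets domain (1 uM in the protein solution; 300mM KCl, 50mM Tris-HCl, 1mM EDTA, 1mM DTT, pH 7.5) received compound, then a probe mix of 5 nM fluorescein-DNA and 100nM Texas-615-DNA. Fluorescence polarization was read for both dyes.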
DRD3 antagonist – blocks the human D3 dopamine receptor; P35462; D3R cells, DiscoveRx beta-arrestin luminescence, antagonist mode; hits give low values; max response, negative = inhibition, %; hit rate 2.5% among 360,000; in the data active = max response below about -50%
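Cells plated overnight at 1500 cells/well, then exposed to library compounds with dopamine controls for 90 minutes at 37 degrees C. DiscoveRx reagent added for 30–60 minutes at room temperature; luminescence read, quantitative HTS format.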
DRD3 agonist – D3 dopamine receptor (human) agonism | P35462 | D3R DiscoveRx beta-arrestin cells, luminescence, 90 min | max activation, % | hit rate 0.58% among 410,000 | AID 652048; in the data active = max activation above about 30%
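Cells at 1500/well, incubated overnight, then treated with pinned compounds (dopamine as control) for 90 min at 37 degrees C. DiscoveRx reagent added for 30 - 60 minutes at room temperature; luminescence read.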
Of the large screens only hits and unclear results are named; the others gave an inactive call. Most compounds without a hit are left out; they make up all but 6.1% or so of the library.

CN(C)S(=O)(=O)c1ccc(N=Cc2c(C(F)(F)F)[nH][nH]c2=O)cc1	none
O=C(Nc1cccc([N+](=O)[O-])c1)C1C2/C=C\CCCCC21 (stereo unspecified)	D1 antag -33.8
Cc1ccc2nc(CCl)[n+]([O-])c(-c3ccccc3)c2c1	D1 antag -38
CCOc1ccccc1NC(=O)COc1cccc(-n2cnnn2)c1	none
Fc1ccc(C2=CC(c3ccco3)n3ncnc3N2)cc1 (stereo unspecified)	none
Cc1cc(C)n2nc(C(=O)OCC(=O)NCc3ccc(Cl)cc3)nc2n1	D1 antag -32.8
CCOC1=C2[C@@H](CN(S(=O)(=O)c3ccc(C)cc3)[C@H]2c2ccc(CC)cc2)[C@H]2C(=O)N(c3ccccc3)C(=O)[C@H]2C1	none (no result: D1 PAM, D1 ag, D1 antag, ERG Ets-DNA blk)
CC(C)N(Cc1nc(-c2ccccc2)no1)C(=O)C(Cl)(Cl)Cl	none
Cc1ccc(-c2noc(CCC(=O)N(C)c3ccccc3F)n2)cc1	none (no result: DRD3 antagonist)
CC(C)(C)NC(=O)CCc1nnc(Cc2c[nH]c3ccccc23)o1	D1 antag -50.6
CCN(CC)CCOC(=O)C(c1ccccc1)C1CCCCC1 (stereo unspecified)	DRD3 antagonist -89 (no result: D1 PAM, D1 ag, D1 antag)
Cc1ccnc(NC(=S)NC(=O)/C=C/c2ccco2)c1	DRD3 antagonist -51.0
Cc1ccc(C)c(NC(=O)c2nnn(CC(=O)Nc3cccc(C)c3C)c2N)c1	DRD3 agonist 40 (no result: DRD3 antagonist)
O=C(CC1C(=O)NCCN1C(=O)Nc1ccc(Cl)cc1)Nc1ccc(F)cc1 (stereo unspecified)	D1 antag -51
CCN(CCO)C(=O)C(c1ccccc1)c1ccccc1	D1 antag -59
CC(=O)N1C(C)(C)CC(=NOC(=O)c2ccc(C)cc2)CC1(C)C	none
COc1ccccc1NS(=O)(=O)c1ccc(O)c(C(=O)OCC(=O)N2c3ccccc3CC2C)c1 (stereo unspecified)	DRD3 antagonist -106
NC1=C(c2ccc([N+](=O)[O-])cc2)C(=O)CO1	none
CCOC(=O)/C(C(=Nc1ccccc1)Nc1ccccc1)=C(\C)O	none
Cc1ccc(C2=NS(=O)(=O)N(C)C(C(=O)Nc3ccc4c(c3)OCO4)=C2)cc1	none
Cn1c(Cc2nc(-c3cnccn3)no2)nnc1SCC(=O)Nc1ccccc1	D1 antag -87
C1CC2CN(c3nc4nonc4nc3N3CCSCC3)CCN2C1 (stereo unspecified)	none
CN1CCN(c2nc(-c3ccccc3)ncc2S(=O)(=O)c2ccccc2)CC1	DRD3 antagonist -79
CC(=O)Nc1ccc(N2S(=O)(=O)c3ccccc3S2(=O)=O)cc1	none
CCN(CCC(=O)Nc1cc(OC)cc(OC)c1)Cc1ccccc1	DRD3 antagonist -67
O=C(CNc1ccc2c(c1)OCO2)N/N=C\c1ccccc1Cl	none
COc1ccc(C2c3c(oc4ccc(C)cc4c3=O)C(=O)N2c2cc(C)ccn2)cc1OC (stereo unspecified)	none (no result: ERG Ets-DNA blk, DRD3 antagonist, DRD3 agonist)
O=C(COc1ccccc1Cl)NNC(=O)c1cc(S(=O)(=O)N2CCOCC2)ccc1N1CCCC1	D1 antag -32
CC(=O)c1cccc(OCc2cc(C(=O)N(C)Cc3nccs3)no2)c1	none (no result: D1 PAM, D1 ag, D1 antag, ERG Ets-DNA blk)
CCOC(=O)c1ccc(OCc2nc(-c3cccs3)no2)cc1	none (no result: ERG Ets-DNA blk)
COc1ccccc1CN1CCc2c([nH]c3ccccc23)C1	DRD3 antagonist -90
COCCN(C(=O)COc1ccccc1)c1nnc(-c2cccnc2)s1	none
CCc1ccc2oc(-c3cccc(NC(=O)c4ccc(-c5cccc([N+](=O)[O-])c5)o4)c3)nc2c1	none (no result: DRD3 antagonist)
O=C(O)c1ccccc1-c1ccc(/C=C/c2cc(C(F)(F)F)[nH]c(=O)n2)o1	D1 ag 146
N/C(=N\OC(=O)COc1ccc(Br)cc1)c1ccncc1	D1 antag -39
CC(=O)Nc1ccc(-c2ccnc3c2CC(C)(C(=O)Nc2ccccc2)O3)cc1 (stereo unspecified)	none (no result: D1 PAM, D1 ag, D1 antag, ERG Ets-DNA blk)
Cc1ccc(-n2c(SCC(=O)NCc3ccco3)nnc2-c2cccnc2)cc1	none
CCOC(=O)C(=O)Nc1ccccc1C(=O)OCC	none
Nc1ncnc2c1ncn2[C@@H]1O[C@H](CNC(=O)[C@@H]2CCCN2S(=O)(=O)c2ccc(F)cc2)[C@@H](O)[C@H]1O	DRD3 agonist 36.6 (no result: D1 PAM, D1 ag, D1 antag)
CCN(CC)C(=O)CSC1=Nc2ccccc2C2=NC(c3ccccc3)C(=O)N12 (stereo unspecified)	DRD3 antagonist -61.6
N#C/C(=C\c1ccc(OCC(N)=O)cc1)C(=O)NC1CC1	D1 antag -36
